# PubChem BioAssay (EPA / NIEHS)
# Active and inactive are the calls of the source. Rule for the calls: active = hit-call score of the fitted dose curve at least 0.9, where 1 is the maximum; inactive = score below 0.9.
# Read-out: Cytochrome P450 (CYP1A1), CYP1A1 (gene 1543)
# Assay: LTEA_HepaRG_CYP1A1: Life Technologies and Expression Analysis (LTEA) Assay for Cytochrome P450 (CYP1A1) using HepaRG (AID 2283454)
# Settings: mRNA level, 48 h; actives raise or lower the signal
# Method: LTEA_HepaRG is a cell based, multiplexed-readout assay that uses HepaRG, a human liver cell line, with measurements taken at 48 hours after chemical dosing on a 96-well plate.LTEA_HepaRG_CYP1A1 is one of 102 assay component(s) measured in the LTEA HepaRG cell culture assay. It is a marker of NR mediated metabolism.Data from the assay component LTEA_HepaRG_CYP1A1 was analyzed into 1 endpoint. This assay endpoint, LTEA_HepaRG_CYP1A1, was analyzed with bidirectional fitting relative to DMSO as the negative control and baseline of activity. Using a type of inducible reporter, measures of mRNA induction for gain or loss-of-signal activity can be used to understand regulation of transcription factor activity. To generalize the intended target to other relatable targets, this assay endpoint is annotated to the cyp intended target family, where the subfamily is xenobiotic metabolism.
# A total of 1060 chemcials from the ToxCast library were tested in eight-point concentration-response experiments. Cell culture and cytotoxicity assays were conducted at Thermo Fisher Scientific's Custom Services facility (Madison, WI). A single lot of human HepaRG cells (Thermo Fisher Scientific, Frederick, MD) was used for the cell culture experiments. 96-well format collagen type I coated plates of human HepaRG cells were prepared using established methods. Briefly, cryopreserved HepaRG cells were thawed, plated at a density of approximately 100,000 cells/well in HepaRG Thaw, Plate, and General Purpose media (HPRG770, Thermo Fisher Scientific), and incubated for 48 hours. 0.5% DMSO was selected as vehicle control to balance the requisite need of DMSO in HepaRG cultures to maintain differentiation (for example, baseline metabolism, proportions of hepatocytes vs. cholangiocytes), while enabling further hepatic receptor pathway activation (for example, PXR and CAR) in response to chemical exposure. 48 hours after plating, the culture medium was replaced with HepaRG Serum-Free Incudtion Media. Cells were exposed to each test chemical in duplicate and maintained in CO2 incubators for another 48 hours. Chemical plates were thawed to room temperature and 200x concentrations of treatment groups were prepared. 8-point conentration-reponse curves were made with the highest exposure at 100 uM, followed by half-log dilutions, all in 0.5% DMSO. Each test plate contained variouse controls, induction positive controls (1mM phenobarbital), cytotoxicity positive controls ([…] aflatoxin B1), vehicle controls (0.5% DMSO), and total lysis controls (0.5% DMSO). Cell morphology images were taken using an Essen IncuCyte FLR automated microscope, with six 96-well plates imaged in about 24 minutes. Images were captured and exported and JPEG files. Spent culture media was transfered to black-well plates for the LDH assay, and remaining media was sorted at -80 C for later use. Cells were treated with RLT buffer and frozen until shipped for gene expression analysis. Total RNA was isolated from the cell suspension in 75 uL of Buffer RLT (Qiagen, Germantown, MD 20874) by Quintiles/Expression Analysis (Durham, NC) using a custom isolation procedure. Total RNA from each plate well was transferred to a preamplification plate. Fluidigm's 96.96 Dynamic ArrayTM (Fluidigm, Amsterdam, the Netherlands) technology was used for gene expression analyses by quantitative reverse transcription polymerase chain reaction (qRT-PCR, performed by Quintiles/Expression Analysis, Durham, NC)89. Standard TaqManTM Assays (Applied Biosystems/ThermoFisher Scientific, Foster City, CA) were used to assess the expression of 93 genes selected based on their selectivity and sensitivity to important hepatic receptors known to be modulated by environmental chemicals; importance in human hepatocyte functionality; and hepatotoxicity. […]
Structure (SMILES),AC50,outcome
Nc1ccc(Cc2ccc(N)cc2)cc1,32.3 µM (active),–
Cc1ccc(N)c(N)c1,40.2 µM (active),–
O=Cc1ccco1,50 µM (active),–
CN(C)[C@@H]1C(=O)C(C(N)=O)=C(O)[C@@]2(O)C(=O)C3=C(O)c4c(O)cccc4[C@@](C)(O)[C@H]3C[C@@H]12,34.7 µM (active),–
CC(O)CCO (stereo not given),–,inactive
ClC1=C(Cl)C2(Cl)C3C(Cl)C=CC3C1(Cl)C2(Cl)Cl (stereo not given),18.3 µM (active),–
Clc1ccccc1Cl,–,inactive
CN(C)C(=O)Nc1ccc(Cl)cc1,38 µM (active),–
CC(C)(O)c1cnn2c(-c3ccc(F)c(-c4c(F)cccc4C#N)c3)cnc2n1,11.9 µM (active),–
COC(=O)c1ccccc1N,–,inactive
Cc1cccc(N)c1N,6.92 µM (active),–
O=[N+]([O-])c1ccc(Oc2ccc(Cl)cc2Cl)cc1,22.8 µM (active),–
CS(=O)(=O)NC(=O)c1cc(Oc2ccc(C(F)(F)F)cc2Cl)ccc1[N+](=O)[O-],39.3 µM (active),–
Clc1ccc(Cl)c(Cl)c1,–,inactive
Clc1ccc(C(c2ccc(Cl)cc2)C(Cl)(Cl)Cl)cc1,9.54 µM (active),–
N#CC(Br)(Br)C(N)=O,–,inactive
Nc1ccc([N+](=O)[O-])cc1,50 µM (active),–
Cc1ccc(N)cc1,–,inactive
[O-][Cl+]O,–,inactive
Brc1ccc(Oc2ccccc2)cc1,50 µM (active),–

Structure (SMILES),AC50,outcome
Cc1ccc([N+](=O)[O-])cc1,9.92 µM (active),–
CN(C)c1ccccc1,63.3 µM (active),–
c1ccc2c(c1)-c1cccc3cccc-2c13,33.3 µM (active),–
CCCCCCCCCCCCCN1CC(C)OC(C)C1 (stereo not given),50 µM (active),–
CC(C)(C)OOC(C)(C)CCC(C)(C)OOC(C)(C)C,64.2 µM (active),–
COc1cc(C=O)cc2c1[C@H](COC(N)=O)[C@]1(OC(C)=O)ON2C[C@H]2[C@@H]1N2C(C)=O,4.09 µM (active),–
CC(C)(OOC(C)(C)c1ccccc1)c1ccccc1,50 µM (active),–
CCN(CC)N=O,76.5 µM (active),–
c1ccc(C2CO2)cc1 (stereo not given),–,inactive
Cn1cc(-c2ccccc2)c(=O)c(-c2cccc(C(F)(F)F)c2)c1,32.6 µM (active),–
Clc1ccc(C(c2ccc(Cl)cc2)C(Cl)Cl)cc1,29.5 µM (active),–
O=P(OCCCl)(OCCCl)OCCCl,76 µM (active),–
CCCSC(=O)N(CCC)CCC,50 µM (active),–
CCC12COCN1COC2,50 µM (active),–
O=C(O)C1C2CCC(O2)C1C(=O)O (stereo not given),82.6 µM (active),–
CCCCCOC(=O)c1ccccc1C(=O)OCCCCC,18 µM (active),–
O=C1CCCO1,–,inactive
CCCCCCCCn1sccc1=O,32.8 µM (active),–
O=[N+]([O-])C(Br)(CO)CO,50 µM (active),–
COC(=O)Nc1nc2ccccc2[nH]1,24.7 µM (active),–
